# Laboratory results reported in the supplement of paper PMC6555819.
# Tests used:
# Test in all cases: PBM binding z-score (relative to random genomic background probes); higher = stronger binding; sequences stand for … in GC…GCGATTGACAGCGTAGAATGAAGG
# [1] = test system: RARb homodimer (NR concentration 270 nM)
# Summary of the method: (§1)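 Probes were double-stranded and carried 34-nt variable regions with direct-repeat seeds, single-nucleotide variants, half-site ablations and random human genomic background sequences, printed on custom Agilent 4×180K protein-binding microarrays. Arrays were incubated 1 h with ligand-free nuclear receptor dimers in PBS pH 7.4, 2% milk, 0.02% Triton X-100, 1 mM DTT, 0.2 mg/mL BSA and 0.4 mg/ml salmon testes DNA. Antibodies against each partner (one per run) detected binding, and scanned fluorescence was regression-normalized. Binding z-scores use the random background probes as reference.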
# [2] = test system: RARg:RXRa (NR concentration 270 nM, RXRa partner concentration 90 nM)
# Summary of the method: as §1
# [3] = test system: RARg homodimer (NR concentration 270 nM)
# Summary of the method: as §1
# [4] = test system: RXRa DBDmut IVT, anti-RXR (DBD mutation: RXRa K156A/R161A, NR concentration 90 nM)
# Summary of the method: as §1
# [5] = test system: RXRa homodimer (NR concentration 180 nM)
# Summary of the method: as §1
# [6] = test system: THRa:RXRa (NR concentration 90 nM, RXRa partner concentration 90 nM)
# Summary of the method: as §1
# [7] = test system: THRa homodimer (NR concentration 90 nM)
# Summary of the method: as §1
# [8] = test system: VDR homodimer (NR concentration 270 nM)
# Summary of the method: as §1
Sequence,PBM binding z-score [1],PBM binding z-score [2],PBM binding z-score [3],PBM binding z-score [4],PBM binding z-score [5],PBM binding z-score [6],PBM binding z-score [7],PBM binding z-score [8]
GGAACGAGGGCATTCGAATTGATAGCATGGCGAT,0.601,1.21,1.55,3.14,0.908,0.827,-0.231,1.99
GATACAGGGTCAGGGCCAGAGTACGCGTATTGAT,3.15,4.29,4.19,0.901,4.15,2.89,0.838,1.2
TTAGACAGGTGAAGGTAACTCAGGTACGCAGTCG,0.861,0.559,0.81,-0.329,0.753,1.48,0.377,0.53
ACTTACGGGTCAACGATGTTATAGCACGCGTATA,3.01,5.25,5,2.19,5.56,2.76,0.387,1.21
CCTATTAGTTGACCATAAGCGCAACCGAAGCTCG,0.669,0.621,0.455,0.856,0.371,0.364,0.809,0.721
ATCTCTGGGTAAAAGTTCAGTGAATCCCGAGGAT,2.6,2.36,2.45,0.812,1.69,0.969,-0.0851,1.53
GATAGAGGGTCAAGGCCAGAGTACGCGTATTGAT,3.47,4.81,4.67,1.49,4.38,2.65,0.388,1.59
GGAACGAGGACAAAGTTGATAGCATCTGTCGACG,0.33,0.769,1.2,1.23,0.361,2.36,0.861,0.141
AATACAGGGTCATCGTAGGCCAGATTACGCACAG,3.54,5.85,4.96,3.82,6.58,4.42,1.56,3.35
ATCGAAAGGTCGAAGGTGATTATACCCACCCGAA,2.14,4.11,3.87,0.956,4.77,1.97,0.193,0.477
AGAATGCGGTTATACGTAGATCAGGGAAGAAAGT,-0.25,0.0152,-0.0583,-0.501,0.067,-0.31,-0.634,-0.661
CCTACAGGGCCATTCAGAGGTCATTGATCATATG,4.27,5.34,3.29,1.85,3.85,3.38,1.34,4.16
CGAACTAGGTCACCGGAAGGTCAAAGTCCGCATG,5.45,8.27,7.14,2.43,6.38,4.36,2.81,4.01
TCGAGTATGTTACCAATGGGGCATTCAGCTTTCT,-0.135,-0.111,-0.492,0.904,-0.0794,-0.318,-0.731,-0.375
ATCTCTAGGTAAAGATAGTTCAGTGACTGCAAAT,1.33,0.534,0.542,0.648,-0.00287,0.905,0.426,0.571
TCGAGTAGGTTAGTCGGGGCAATCAGCCAACATA,0.889,0.0718,0.25,0.255,0.0944,2.38,-0.198,-0.417
GCTGCTTGGTCAGGTTGGTCAGCTAACGGGTACG,0.727,-0.088,0.0673,0.0173,-0.438,-0.199,0.0955,0.00601

Sequence,PBM binding z-score [1],PBM binding z-score [2],PBM binding z-score [3],PBM binding z-score [4],PBM binding z-score [5],PBM binding z-score [6],PBM binding z-score [7],PBM binding z-score [8]
TCATATAGGTAAATGCTCGGTGAAAGTCCGATCT,0.197,0.387,0.081,1.45,0.76,0.193,0.208,0.375
AATACAGGGTCACTAGGCAAGAGTAGGTACGAAT,2.95,5.02,4.81,2.61,5.45,3.48,1.19,2.42
TAACCAAGGTGAAAGGTCGTTGATGCACGCCTTG,2.82,4.47,2.52,0.794,6.28,3.33,0.878,1.5
ATATGTAGGTTACATCCTGGTCATTCAGGCTATG,1.25,1.72,1.3,0.78,1.35,1.26,0.551,0.582
ACTATTAATTGACTTAGGGCAACCGATACGACGC,1,0.766,0.814,0.828,0.409,0.884,1.15,1.24
TCATGTAGATCAATAGAGGTTAAGAAAGTGCGCT,1.44,0.871,0.576,1.27,1.28,2.31,-0.192,0.637
CAAACTACGTCAAGGTCAAAGTCGGTTTGTGCCA,4.2,4.46,4.3,2.66,4.77,3.96,3.63,4.35
TCATATAGCTAAAGGTGAAAGTCGAACGATATGA,1.14,1.43,0.944,0.443,1.84,1.18,-0.427,-0.396
AGAATGAGGTTCAGATCAGGGAAACAGAATACAT,0.405,0.907,0.758,1.63,1.02,2.61,-0.043,1.03
TCATATAGGTAAATGCTAGGTGAAGGTCCGATCT,0.576,0.474,0.349,1.34,0.65,1.43,0.583,0.324
TTACCAACGTGAGCTGAGGTCGTTGATCCAACTC,0.839,0.0093,-0.366,0.168,0.547,2.48,1.5,2.12
TGAATGAGGTTATAAGAGCAGGGAACGTTGCAAA,0.269,1.47,0.87,0.547,1.87,1.66,0.0456,0.451
CCTACTGGGCCATTCAGAGCTCATTGATCATATG,-0.346,-0.434,-0.184,0.0203,-0.591,-0.578,-0.449,-0.387
ACTCGGAGGACGAAGGTCAGAGCTACGCCAGTGA,2.86,2.9,2.48,0.315,2.01,1.64,-0.396,0.109
ACCCGGAGGACAAAGGTCAGAGCTACGCCAGTGA,4.67,6.15,5.22,0.737,4.97,3.4,0.681,1.24
CTCGAAAGGTCGGTTGAGGGGAGTATACGGATAA,1.86,2.44,2.58,0.704,2.14,4,-0.23,0.528
CGTTCAAGGTCAGCAGGTCAGTGAAAGCGACGTG,5.45,6.75,7.14,3.31,5.46,4.18,3.13,2.25
